Test results reported in PubChem BioAssay (NCATS).
Results filed as inconclusive are left out. Activity calls are given as the source filed them. Unless noted, the call rests on the fitted dose curve; in most records, active means well fitted curve in the direction sought with a large enough effect; inconclusive means small, poorly fitted or top-dose-only effect, or another doubt; inactive means no such curve, though single readings can be large; an effect the other way counts as inactive or inconclusive.

Experiments:
[1] = molecular target: T1, Tyrosine-protein phosphatase non-receptor type substrate 1 (Homo sapiens) + Leukocyte surface antigen CD47 (Homo sapiens) (UniProt P78324+Q08722); test: CD47-SIRPalpha protein protein interaction - LANCE assay qHTS validation (AID 1347057; active means well fitted curve in the direction sought with a large enough effect in the signal ratio, with a control signal flat, not every such curve was filed as active; the % refers to the signal ratio; further: series mostly up to about 38 µM)
Method in brief: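 First, His-tagged CD47 and Eu-labelled anti-His antibody met the compound for 30 min; next, site-specifically biotinylated SIRPalpha was added for 30 min; finally streptavidin-APC was added before reading the TR-FRET ratio.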

[2] = molecular target: T1, Tyrosine-protein phosphatase non-receptor type substrate 1 (Homo sapiens) + Leukocyte surface antigen CD47 (Homo sapiens); test: CD47-SIRPalpha protein protein interaction - HTRF assay qHTS validation (AID 1347058; active means well fitted curve in the direction sought with a large enough effect in the signal ratio, not every such curve was filed as active; the % refers to the signal ratio; further: series mostly up to about 38 µM)
Method in brief: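 TR-FRET read (Ch1/Ch2 ratio) of soluble extracellular CD47 and Avi-biotinylated SIRPalpha domains in PBS pH 7.4 with 0.05% IGEPAL; 7-point compound titration. Sequential 30 min room-temperature steps; non-biotinylated SIRPalpha as control inhibitor.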

[3] = molecular target: T1, Tyrosine-protein phosphatase non-receptor type substrate 1 (Homo sapiens) + Leukocyte surface antigen CD47 (Homo sapiens); test: CD47-SIRPalpha protein protein interaction - Alpha assay qHTS validation (AID 1347059);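 further: bead proximity luminescence from CD47 binding SIRPalpha after compound preincubation with SIRPalpha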; further: potency means the concentration at half of the fitted maximal effect
Method in brief: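 Soluble extracellular domains: Avi-tag biotinylated SIRPalpha (25 nM) preincubated 30 min RT with compound, then 6His-CD47 (12.5 nM) 30 min; Ni-NTA acceptor and streptavidin donor beads (10 ug/mL) 30 min, AlphaScreen read. PBS pH 7.4, 0.05% IGEPAL.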

[4] = molecular target: Parathyroid hormone/parathyroid hormone-related peptide receptor (Homo sapiens) (UniProt Q03431); test: qHTS for PTHR1 Agonists: Optimization Screen against the NCGC LOPAC library (AID 1347079);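 further: GloSensor cAMP luminescence in HEK-293 GP2 cells expressing human PTHR1 with IBMX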
Method in brief: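 Compounds were tested across a qHTS titration. PTHR1-expressing GP2 cells report cAMP rises via GloSensor luminescence after 1 hr compound exposure at 37C with IBMX present.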

[5] = qHTS for Inhibitors of the Functional Ribonucleoprotein Complex (vRNP) of Lassa (LASV) Arenavirus: LASV Primary Screen - GLuc reporter signal (AID 1347082; calls by dose curve; tested in HEK293 reporter line; further: nearly all actives have a fitted effect of over 60% in size; further: potency means the concentration at half of the fitted maximal effect)
[6] = qHTS for Inhibitors of the Functional Ribonucleoprotein Complex (vRNP) of Lassa (LASV) Arenavirus: Viability assay - alamar blue signal for LASV Primary Screen (AID 1347083; calls by dose curve; tested in HEK293 reporter line; further: nearly all actives have a fitted effect of over 80% in size; further: potency means the concentration at half of the fitted maximal effect)
[7] = qHTS for Inhibitors of the Functional Ribonucleoprotein Complex (vRNP) of Lymphocytic Choriomeningitis Arenaviruses (LCMV): Viability assay - alamar blue signal for LCMV Primary Screen (AID 1347085; calls by dose curve; tested in HEK293 reporter line; further: series mostly up to about 57 µM; nearly all actives have a fitted effect of over 80% in size)
[8] = molecular target: Nucleoprotein (Lymphocytic choriomeningitis virus (strain Armstrong)) (UniProt P09992); test: qHTS for Inhibitors of the Functional Ribonucleoprotein Complex (vRNP) of Lymphocytic Choriomeningitis Arenaviruses (LCMV): LCMV Primary Screen - GLuc reporter signal (AID 1347086; calls by dose curve; further: series mostly up to about 57 µM; nearly all actives have a fitted effect of over 70% in size)
[9] = qHTS of pediatric cancer cell lines to identify multiple opportunities for drug repurposing: Primary screen for TC32 cells (AID 1347089); further: nearly all actives have a fitted effect of over 60% in size
Method in brief: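 qHTS, TC32, 48 h drug treatment, CellTiter-Glo luminescence as a proxy for metabolically active cells; primary top concentration 46 µM (MIPE 11-pt, NPC 8-pt); confirmatory 11-pt.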

[10] = qHTS of pediatric cancer cell lines to identify multiple opportunities for drug repurposing: Primary screen for DAOY cells (AID 1347090); further: potency means the concentration at half of the fitted maximal effect; nearly all actives have a fitted effect of over 55% in size
Method in brief: (§1)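 Eight- or eleven-point concentration series, 48 h treatment at 37 degrees C in growth media; readout CellTiter-Glo luminescence. Potency and efficacy were taken from the concentration-response curves.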

[11] = qHTS of pediatric cancer cell lines to identify multiple opportunities for drug repurposing: Primary screen for SJ-GBM2 cells (AID 1347091)
Method in brief: as §1

[12] = qHTS of pediatric cancer cell lines to identify multiple opportunities for drug repurposing: Primary screen for A673 cells (AID 1347092); further: potency means the concentration at half of the fitted maximal effect; nearly all actives have a fitted effect of over 45% in size
Method in brief: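 Luminescence from CellTiter-Glo, taken after 15 min at room temperature, served as the proxy for metabolically active cells following 48 h treatment. Both potency and efficacy were taken from curves fitted to the titration data.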

[13] = qHTS of pediatric cancer cell lines to identify multiple opportunities for drug repurposing: Primary screen for SK-N-MC cells (AID 1347093); further: potency means the concentration at half of the fitted maximal effect
Method in brief: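 Metabolically active cells were quantified by ATP-dependent luminescence (CellTiter-Glo, 15 min at room temperature) following 48 h treatment. Cells had been plated at 500-1,000 per well and settled for 5 h beforehand.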

[14] = qHTS of pediatric cancer cell lines to identify multiple opportunities for drug repurposing: Primary screen for NB-EBc1 cells (AID 1347095)
Method in brief: (§2)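 Following a 5-hour attachment period, cells at 500-1,000/well received compounds and were cultured for 48 hours. CellTiter-Glo was added and luminescence read to estimate viable, metabolically active cells.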

[15] = qHTS of pediatric cancer cell lines to identify multiple opportunities for drug repurposing: Primary screen for U-2 OS cells (AID 1347096); further: nearly all actives have a fitted effect of over 50% in size
Method in brief: (§3)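 Cells (500-1,000/well) in growth media were settled 5 h at 37 degrees C, then given compounds for 48 h. Viability was read as CellTiter-Glo luminescence. Primary runs used MIPE at 11 points (0.78 nM-46 µM) and NPC at 8 points (0.59 nM-46 µM); follow-ups used 11 points.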

[16] = qHTS of pediatric cancer cell lines to identify multiple opportunities for drug repurposing: Primary screen for SK-N-SH cells (AID 1347098); further: potency means the concentration at half of the fitted maximal effect; nearly all actives have a fitted effect of over 65% in size
Method in brief: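 Cells (500-1,000/well) rested 5 h, then received compounds for 48 h; metabolically active cells were measured by CellTiter-Glo luminescence. Final concentrations spanned up to 46 µM (MIPE, 11-point) or 0.59 nM-46 µM (NPC, 8-point) in primary screens, 11-point in follow-ups.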

[17] = qHTS of pediatric cancer cell lines to identify multiple opportunities for drug repurposing: Primary screen for NB1643 cells (AID 1347099); further: potency means the concentration at half of the fitted maximal effect; nearly all actives have a fitted effect of over 50% in size
Method in brief: as §2

[18] = qHTS of pediatric cancer cell lines to identify multiple opportunities for drug repurposing: Primary screen for LAN-5 cells (AID 1347100)
Method in brief: as §3

Measured: Potency

Sequence of Parathyroid hormone/parathyroid hormone-related peptide receptor (Homo sapiens) (Q03431 whole entry, looked up): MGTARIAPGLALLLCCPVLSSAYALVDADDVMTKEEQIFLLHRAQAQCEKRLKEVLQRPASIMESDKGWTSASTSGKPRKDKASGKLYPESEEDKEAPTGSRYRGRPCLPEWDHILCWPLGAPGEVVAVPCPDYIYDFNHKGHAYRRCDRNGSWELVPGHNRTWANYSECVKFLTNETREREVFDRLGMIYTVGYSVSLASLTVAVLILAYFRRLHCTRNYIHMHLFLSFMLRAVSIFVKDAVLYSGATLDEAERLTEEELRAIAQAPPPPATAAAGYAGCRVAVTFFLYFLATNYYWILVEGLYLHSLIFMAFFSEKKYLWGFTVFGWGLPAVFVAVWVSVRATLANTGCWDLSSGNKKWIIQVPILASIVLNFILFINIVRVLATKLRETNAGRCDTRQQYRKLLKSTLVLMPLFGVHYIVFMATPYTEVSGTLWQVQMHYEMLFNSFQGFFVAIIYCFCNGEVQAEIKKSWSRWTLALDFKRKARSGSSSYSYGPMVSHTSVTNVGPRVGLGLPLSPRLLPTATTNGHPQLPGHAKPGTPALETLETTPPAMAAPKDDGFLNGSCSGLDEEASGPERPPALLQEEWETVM
T1 sequence (P78324 whole entry, looked up): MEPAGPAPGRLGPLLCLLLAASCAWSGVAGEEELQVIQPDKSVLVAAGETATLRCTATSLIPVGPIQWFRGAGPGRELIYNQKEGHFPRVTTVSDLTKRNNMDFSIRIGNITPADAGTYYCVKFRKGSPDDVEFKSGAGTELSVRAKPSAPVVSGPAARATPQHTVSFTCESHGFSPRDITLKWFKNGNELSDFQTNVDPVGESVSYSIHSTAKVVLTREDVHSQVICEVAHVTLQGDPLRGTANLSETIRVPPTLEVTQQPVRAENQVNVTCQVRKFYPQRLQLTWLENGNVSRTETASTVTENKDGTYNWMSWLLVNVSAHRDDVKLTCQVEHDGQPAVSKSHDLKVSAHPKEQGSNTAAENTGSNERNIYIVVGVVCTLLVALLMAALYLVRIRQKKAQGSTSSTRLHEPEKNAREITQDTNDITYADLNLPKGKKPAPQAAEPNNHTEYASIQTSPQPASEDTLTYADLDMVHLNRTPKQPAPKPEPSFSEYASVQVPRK
T1 sequence (Q08722 whole entry, looked up): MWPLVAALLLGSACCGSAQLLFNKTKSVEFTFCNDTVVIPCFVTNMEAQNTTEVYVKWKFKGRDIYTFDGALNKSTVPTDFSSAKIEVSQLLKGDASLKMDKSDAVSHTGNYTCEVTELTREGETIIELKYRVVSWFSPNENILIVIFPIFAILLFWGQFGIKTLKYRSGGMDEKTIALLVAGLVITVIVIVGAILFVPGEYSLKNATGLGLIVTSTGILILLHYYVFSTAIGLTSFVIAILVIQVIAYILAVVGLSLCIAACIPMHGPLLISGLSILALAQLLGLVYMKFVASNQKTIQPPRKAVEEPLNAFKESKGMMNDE
Sequence of Nucleoprotein (Lymphocytic choriomeningitis virus (strain Armstrong)) (P09992 whole entry, looked up): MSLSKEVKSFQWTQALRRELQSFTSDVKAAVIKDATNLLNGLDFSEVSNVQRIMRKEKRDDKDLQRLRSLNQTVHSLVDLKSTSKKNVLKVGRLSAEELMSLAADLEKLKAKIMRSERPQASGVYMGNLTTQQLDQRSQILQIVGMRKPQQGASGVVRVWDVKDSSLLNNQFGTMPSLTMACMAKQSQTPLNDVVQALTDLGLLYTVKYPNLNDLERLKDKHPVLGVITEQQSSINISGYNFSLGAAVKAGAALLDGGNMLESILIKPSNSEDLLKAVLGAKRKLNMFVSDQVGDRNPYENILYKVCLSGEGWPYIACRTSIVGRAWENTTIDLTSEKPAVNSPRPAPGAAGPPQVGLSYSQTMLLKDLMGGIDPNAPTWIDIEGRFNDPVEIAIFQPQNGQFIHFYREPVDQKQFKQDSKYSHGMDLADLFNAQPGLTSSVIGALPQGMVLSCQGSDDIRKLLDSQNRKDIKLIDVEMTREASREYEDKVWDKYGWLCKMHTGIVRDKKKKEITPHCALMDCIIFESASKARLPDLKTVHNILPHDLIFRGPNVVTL

CNCCc1ccc(O)c(O)c1
inactive: [1] | [2] | [3] | [4] | [5] | [6] | [7] | [8]

O=C(O)[C@@H]1CCN1
inactive: [1] | [2] | [3] | [4] | [5] | [6] | [7] | [8]

CS(=N)(=O)CC[C@H](N)C(=O)O (some centres not stated)
inactive: [1] | [2] | [3] | [4] | [5] | [6] | [7] | [8]

Cc1nccc2c1[nH]c1ccccc12
inactive: [1] | [2] | [3] | [4] | [5] | [6] | [7] | [8]

Cn1cnc(CCN)c1
inactive: [1] | [2] | [3] | [4] | [5] | [6] | [7] | [8]

NC1CCc2cc(O)c(O)cc2C1 (configuration not stated)
inactive: [1] | [2] | [3] | [4] | [5] | [6] | [7] | [8]

CCCN(CCC)C1CCc2ccc(O)cc2C1 (configuration not stated)
inactive: [1] | [2] | [3] | [4] | [5] | [6] | [7] | [8]

NCc1cc(=O)[nH]o1
inactive: [1] | [2] | [3] | [4] | [5] | [6] | [7] | [8]

O=C1CCCN1CC#CCN1CCCC1
inactive: [1] | [2] | [3] | [4] | [5] | [6] | [7] | [8]

C/C=C(/C)C(=O)O[C@H]1C(C)=C2[C@H]([C@@H]1OC(=O)CCCCCCC)[C@@](C)(OC(C)=O)C[C@H](OC(=O)CCC)[C@@]1(O)[C@H]2OC(=O)[C@@]1(C)O
inactive: [1] | [2] | [3] | [4]

CCCCc1ccc(C(=O)O)nc1
active: [3] 16.5 µM
inactive: [1] | [2] | [4] | [5] | [6] | [7] | [8]

CN[C@@H]1C[C@@H](c2ccc(Cl)c(Cl)c2)c2ccccc21
inactive: [1] | [2] | [3] | [4]

C#CCOC(=O)C1=CCCN(C)C1
inactive: [1] | [2] | [3] | [4] | [5] | [6] | [7] | [8]

Clc1cnc(Oc2ccc(Oc3ncc(Cl)cc3Cl)cc2)c(Cl)c1
inactive: [1] | [2] | [3] | [4] | [5] | [6] | [7] | [8]

C[C@@H](N)Cc1cnc[nH]1
inactive: [1] | [2] | [3] | [4] | [5] | [6] | [7] | [8]

c1ccc2sc(C3(N4CCCCC4)CCCCC3)cc2c1
inactive: [1] | [2] | [3] | [4] | [5] | [6] | [7] | [8]

CNCCc1c[nH]c2ccc(O)cc12
inactive: [1] | [2] | [3] | [4] | [5] | [6] | [7] | [8]

CN1C2CCC1CC(OC(=O)c1cc(Cl)cc(Cl)c1)C2 (configuration not stated)
inactive: [1] | [2] | [3] | [4] | [5] | [6] | [7] | [8]

CC(=O)[C@H]1CCC2C3CC[C@H]4C[C@H](O)CC[C@]4(C)C3CC[C@@]21C (some centres not stated)
inactive: [1] | [2] | [3] | [4] | [5] | [6] | [7] | [8]

CCCN1CCC[C@H](c2cccc(O)c2)C1
inactive: [1] | [2] | [3] | [4] | [5] | [6] | [7] | [8]

CC(C)Oc1cccnc1N(C)C1CCN(Cc2ccccc2)CC1
inactive: [1] | [2] | [3] | [4] | [5] | [6] | [7] | [8]

C=CCN1CC[C@]23CCCCC2[C@H]1Cc1ccc(O)cc13 (some centres not stated)
inactive: [1] | [2] | [3] | [4] | [5] | [6] | [7] | [8]

NCCc1c[nH]c2ccc(O)cc12
inactive: [1] | [2] | [3] | [4] | [5] | [6] | [7] | [8]

C[C@@H]1O[C@H](C[N+](C)(C)C)C[C@H]1O
inactive: [1] | [2] | [3] | [4] | [5] | [6] | [7] | [8]

O=C(O)CC[N+](=O)[O-]
inactive: [1] | [2] | [3] | [4] | [5] | [6] | [7] | [8]

O=C(Cc1ccc(Cl)c(Cl)c1)N1CCCCC1CN1CCCC1 (configuration not stated)
inactive: [1] | [2] | [3] | [4] | [5] | [6] | [7] | [8]

NC(CCP(=O)(O)O)C(=O)O (configuration not stated)
inactive: [1] | [2] | [3] | [4] | [5] | [6] | [7] | [8]

NC(=O)CN1CC(O)CC1=O (configuration not stated)
inactive: [1] | [2] | [3] | [4] | [5] | [6] | [7] | [8]

NC(=NCCC[C@H](N)C(=O)O)N[N+](=O)[O-]
inactive: [1] | [2] | [3] | [4] | [5] | [6] | [7] | [8]

NC(CP(=O)(O)O)C(=O)O (configuration not stated)
inactive: [1] | [2] | [3] | [4] | [5] | [6] | [7] | [8]

COc1cc(C(O)CN)ccc1O (configuration not stated)
inactive: [1] | [2] | [3] | [4] | [5] | [6] | [7] | [8]

CCCN(CCC)[C@@H]1CCc2ccc(O)cc2C1
inactive: [1] | [2] | [3] | [4] | [5] | [6] | [7] | [8]

NCCc1c[nH]c2ccccc12
inactive: [1] | [2] | [3] | [4] | [5] | [6] | [7] | [8]

CC(C)NC(C)Cc1ccc(I)cc1 (configuration not stated)
inactive: [1] | [2] | [3] | [4] | [5] | [6] | [7] | [8]

C[C@]12CCC3C(CC[C@H]4C[C@H](O)CC[C@]34C)C1CC[C@@H]2C(=O)CO (some centres not stated)
inactive: [1] | [2] | [3] | [4] | [5] | [6] | [7] | [8]

S=C(NC1CCCCC1)N1CCC(c2cnc[nH]2)CC1
inactive: [1] | [2] | [3] | [4] | [5] | [6] | [7] | [8]

C[N+]1(C)C2CCC1CC(OC(=O)C(CO)c1ccccc1)C2 (configuration not stated)
inactive: [1] | [2] | [3] | [4] | [5] | [6] | [7] | [8]

CC(=O)NCCc1c[nH]c2ccccc12
inactive: [1] | [2] | [3] | [4] | [5] | [6] | [7] | [8]

CCCN1CCO[C@@H]2c3cc(O)ccc3OC[C@H]21
inactive: [1] | [2] | [3] | [4] | [5] | [6] | [7] | [8]

O=C(N[C@H]1CN2CCC1CC2)c1ccc(Cl)cc1
inactive: [1] | [2] | [3] | [4] | [5] | [7] | [8] | [9] | [11] | [14] | [15] | [18]
active: [10] 18.7 µM | [12] 5.9 µM | [13] 1.66 µM | [16] 6.81 µM | [17] 2.64 µM

CC(=O)N(C)C1(c2ccccc2)CCN(CCC[C@]2(c3ccc(Cl)c(Cl)c3)CCCN(C(=O)c3ccccc3)C2)CC1
inactive: [5] | [6]

CCCCn1c(=O)n(Cc2ccccc2F)c(=O)c2[nH]c(Cc3ccc(NC(C)=O)cc3)nc21
inactive: [5]

c1ccc(C2(c3ccccc3)CC2C2=NCCN2)cc1 (configuration not stated)
inactive: [4] | [5] | [6] | [7] | [8]

CC1=C[C@@H]2[C@@H]([C@@H](O)C[C@@]3(C)[C@H]2C[C@@H](C)[C@]3(O)C(=O)CO)[C@@]2(C)Cc3cnn(-c4ccccc4)c3C=C12
inactive: [5]

CN(C)CC=CC(=O)Nc1cc2c(Nc3ccc(F)c(Cl)c3)ncnc2cc1O[C@H]1CCOC1
active: [5] 13.7 µM | [6] 24.3 µM

C[C@]12N[C@H](Cc3ccccc31)c1ccccc12
inactive: [1] | [2] | [4] | [5] | [6] | [7] | [8]

COC(=O)c1c(Cl)c(Cl)c(C(=O)OC)c(Cl)c1Cl
inactive: [5] | [6]

Cc1cccc(-c2[nH]c(C(C)(C)C)nc2-c2ccc3nccnc3c2)n1
active: [5] 9.68 µM
